Compounds without any hit were thinned out: in the full panel of roughly 83,000, 20% have a hit.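 In brief: 96-well plates, 48 h treatment, single concentration, percent growth endpoint.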 A number with no mark means an inactive call. Activity calls are given as the source filed them. The calls were made as follows: active = growth percent below 10; inactive = the rest.
Key:
Assay in all cases: NCI-60 one-dose screen, 48 h (100 = growth as untreated, 0 = no growth, -100 = all killed)
NCI-H226 lung = settings: 10 µM unless noted
NCI-H322M lung = settings: 10 µM unless noted
HOP-62 NSCLC = settings: 10 µM unless noted
NCI-H522 lung = settings: 10 µM unless noted
SNB-19 CNS = settings: 10 µM unless noted
U251 CNS = settings: 10 µM unless noted
EKVX NSCLC = settings: 10 µM unless noted
TK-10 renal = settings: 10 µM unless noted
CCRF-CEM leukemia = settings: 10 µM unless noted
SR leukemia = settings: 10 µM
RPMI-8226 leukemia = settings: 10 µM unless noted
SK-OV-3 ovarian = settings: 10 µM unless noted
IGROV1 ovarian = settings: 10 µM
HS 578T breast = settings: 10 µM unless noted
T-47D breast = settings: 10 µM unless noted
MCF7 breast = settings: 10 µM unless noted
HCC-2998 colon = settings: 10 µM unless noted
HOP-92 NSCLC = settings: 10 µM unless noted
BT-549 breast = settings: 10 µM

Row | Compound | growth (NCI-H226 lung) | growth (NCI-H322M lung) | growth (HOP-62 NSCLC) | growth (NCI-H522 lung) | growth (SNB-19 CNS) | growth (U251 CNS) | growth (EKVX NSCLC) | growth (TK-10 renal) | growth (CCRF-CEM leukemia) | growth (SR leukemia) | growth (RPMI-8226 leukemia) | growth (SK-OV-3 ovarian) | growth (IGROV1 ovarian) | growth (HS 578T breast) | growth (T-47D breast) | growth (MCF7 breast) | growth (HCC-2998 colon) | growth (HOP-92 NSCLC) | growth (BT-549 breast)
1 | O=[N+]([O-])c1ccc(F)c([N+](=O)[O-])c1F | 100% | 91.7% | 106% | 95.3% | 115% | 101% | 100% | 99.9% | 61.7% | 8.94% (active) | 93.5% | 105% | 105% | 103% | 96.6% | 102% | 105% |  | 
2 | CC(C)(NC(=O)c1nn(CCCCCF)c2ccccc12)c1ccccc1 | 80.2% | 105% |  | 64.3% | 106% | 84.4% | 94.7% | 103% | 82.5% | 85.2% |  | 87.8% | 101% | 96.6% | 75.4% | 98.3% | 105% | 68.6% | 73.5%
3 | CC1(C)CC(=O)CC(C)(C)N1N=O | 104% | 121% | 97.3% |  | 107% | 118% | 112% | 91.8% |  | 109% |  | 105% | 122% |  | 97.3% | 97.9% | 97.9% |  | 
4 | C[C@]12CC[C@@H]3c4ccc(OC(=O)Cc5ccc(N(CCCl)CCCl)cc5)cc4CC[C@H]3[C@@H]1CC[C@@H]2OC(=O)Cc1ccc(N(CCCl)CCCl)cc1 | 92.6% | 100% | 110% | 134% | 107% | 107% | 110% |  | 136% | 106% | 123% | 126% |  | 120% | 121% | 120% |  |  | 
5 | CC12CCC(=O)C=C1C(O)CC1C2CCC2(C)C(O)CCC12 (stereo not drawn) | 94.7% | 98% |  | 106% | 101% | 97.3% | 107% | 104% | 103% |  | 108% | 115% | 106% | 104% | 112% | 97.1% | 101% | 103% | 117%
6 | N#[N+]c1cnc([O-])[nH]c1=O | 88% | 98.9% | 105% | 14.4% | 97.8% | 98.3% | 114% | 92.6% | 69.9% | 64.8% | 60.2% | 94% |  | 83.5% | 101% | 100% |  |  | 114%
7 | O=S(=O)(O)c1ccc(-c2ccc([As](=O)(O)O)cc2)cc1 | 110% | 104% | 98.6% | 88.8% | 97.7% |  | 101% | 95.5% | 99.7% |  | 102% | 105% | 107% | 110% |  | 103% | 105% | -91% (active) | 106%
8 | CC1CC=CCC12C(=O)NC(=S)NC2=O (stereo not drawn) | 102% | 118% |  | 101% | 109% | 94.9% | 95.9% | 103% | 82.6% |  |  | 104% | 117% | 102% |  | 105% | 116% | 105% | 110%
9 | CC1(C)N=C(N)N=C(N)N1c1ccc(CCCCc2ccc(S(=O)(=O)F)cc2)c(Cl)c1 | 31.8% | 43.1% | 5.05% (active) |  | 38.7% | 9.69% (active) |  | 23% | 11.5% | 33.4% |  | 42% | 29.1% |  | -0.711% (active) | -0.0775% (active) |  |  | 46.2%
10 | CNC(=O)Oc1cccc(OC)c1 | 102% | 132% |  | 96.5% |  |  | 95.5% | 125% |  |  |  |  | 118% | 109% | 108% |  | 105% | 125% | 103%
11 | C[As](=O)(O)c1ccc(C(=O)O)cc1 | 99.7% | 115% | 108% |  | 106% |  |  | 107% |  | 118% | 101% | 106% | 120% | 113% | 110% | 100% | 116% |  | 
12 | Cc1cc(NC(=O)CCc2ccc(N3C(N)=NC(N)=NC3(C)C)cc2)ccc1S(=O)(=O)F | 37.4% | 29.7% | 28.7% | -17.2% (active) | 45% | 24.2% | 58.8% | 14.1% | -13% (active) | -23.7% (active) | -24.6% (active) | 67.3% |  | 74.7% | 75.1% | 14.9% |  |  | 
13 | O=C1NC(=O)C(O)(C2(O)C(=O)NC(=O)NC2=O)C(=O)N1 | 99.5% | 132% | 97.6% | 94.3% | 96.1% | 99.9% | 110% | 118% | 70.1% | 95.1% | 75.6% | 111% |  | 99% | 101% | 138% | -55.7% (active) |  | 
14 | CCCCCCCC(=O)OCC/C=C/C1OC1C1OC(=O)/C=C\C=C\c2nc(oc2C)/C=C(/C)CCC2OC2C1OC(=O)NC(C)=O (stereo not drawn) | -37.5% (active) | 15.6% | -11.6% (active) | -80.3% (active) | -56.8% (active) | -34.3% (active) | -5.8% (active) | 1.86% (active) |  |  | -55.7% (active) | -38.5% (active) | -10.2% (active) | -1.2% (active) | -42.6% (active) | -39.3% (active) | -92.8% (active) |  | -2.38% (active)
15 | C[C@@H]1O[C@@H](O[C@H]2CC[C@@]3(C)[C@H](CCC4[C@@H]3C(O)C[C@]3(C)[C@@H](c5ccc(=O)oc5)CC[C@]43O)C2)[C@H](O)[C@H](O)[C@H]1O (stereo partly drawn) | -84.2% (active) | -73.9% (active) | -100% (active) | -87% (active) | -91.1% (active) | -97.9% (active) | -58.3% (active) | -97% (active) |  |  |  | -95.6% (active) | -62.9% (active) | -9.52% (active) | -55.6% (active) | -59.4% (active) | -73.6% (active) |  | -89.9% (active)
16 | NC(=O)NC(=O)CI | 95.1% | 119% | 109% |  | 86.3% | 94.7% |  | 88.6% |  | 25.9% | 91.3% |  | 69.5% | 94.3% | 8.8% (active) | 94.3% | 113% |  | 85.8%
17 | O=C1c2ccccc2C(=O)N1[N+](=O)[O-] | 95.6% | 84.4% |  | 88.7% | 6.79% (active) | 93.2% |  | 93.2% | 90% |  | 101% | 114% | 109% | 106% |  | 92.5% | 87.2% | 91.1% | 110%
18 | CC(C)[C@]12O[C@H]1[C@@H]1O[C@]13[C@]1(O[C@H]1C[C@H]1C4=C(CC[C@@]13C)C(=O)OC4)[C@@H]2OC(=O)OC(C)(C)C | 12.6% | 3.68% (active) | 16.6% | -34.3% (active) | 16.5% | 15.5% | -22.4% (active) |  | 13.4% | 3.66% (active) | 20.6% | 43.6% | -5.58% (active) | -6.44% (active) | 23.8% | 18.5% | -38% (active) |  | -12.2% (active)
19 | CCOC(=O)c1cnc(SCc2ccc(Cl)c(Cl)c2)nc1N1CC1 | 75.6% | 69.7% |  | 36.7% | 62.9% | 49% | 69.7% | 71.9% | 38% | 24.1% | 59.7% | 74.6% | 33.7% | 59.3% |  | 29.3% | 51.9% |  | 52.6%
20 | C[CH2][Pb]([CH2]C)([CH2]C)[O]C(=O)COc1ccccc1 | 23.2% | 0.448% (active) |  |  |  | -1.93% (active) |  |  |  |  |  | 4.72% (active) | 2.01% (active) | 4.72% (active) | 17.2% | 0.688% (active) |  |  | -11.4% (active)
21 | O=C(N/N=C/c1ccc(N(CCCl)CCCl)cc1)c1cc(=O)[nH]c(=O)[nH]1 | 5.48% (active) | 92.9% |  | 96.7% |  | 98.2% | 115% | 109% | 66.5% |  | 86.7% |  | 83.9% | 105% |  | 74.5% | 104% |  | 96.8%

— PubChem BioAssay (NCI)
